Data taken from PubChem BioAssay (NCI).
This is part of a sample that, as a whole, favours compounds with a hit. Of some 83,000 tested, about 20% had one in any assay.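 Treatment: one concentration, 48 hours, 96-well format. Scoring: percent growth, with anything below 10 considered active.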 Values without a mark were called inactive. Activity calls are given as the source filed them.

test system: SW-620 colon; assay: NCI-60 one-dose screen, 48 h (100 = growth as untreated, 0 = no growth, -100 = all killed); settings: 10 µM unless noted

| Compound | growth |
| --- | --- |
| CCN(CC)CCn1nc2c3c(cccc3c1=O)-c1ccccc1-2 | 14.3% |
| Cc1cc(Cl)nc(NCc2cc(Nc3ccnc4cc(Cl)ccc34)ccc2F)n1 | 43.9% |
| O=C(NCCCNc1cc(-c2cn(-c3ccccc3)nc2-c2cccc(O)c2)ccn1)c1ccccc1 | -32.4% (active) |
| COc1ccc(-c2cc(-c3cc(OC)ccc3OC)nc(SCC(=O)c3ccccc3)c2C#N)cc1 | 98.6% |
| Nc1cc2c3c(cccc3c1)C(=O)N(CCN1CCCC1)C2=O | 20.3% |
| COc1ccc(-c2csc(C3=C(O)CN(CCCN4CCCC4=O)C3=N)n2)cc1OC | 103% |
| CCCCn1c(=O)c2c(nc(NCCc3ccc(O)c(O)c3)n2CCC)n(CCCC)c1=O | 89.1% |
| N#C/C(=C/C=C/c1cccc(Cl)c1)S(=O)c1ccccc1 (centres undefined) | -58.9% (active) |
| O=C1OC(c2nc3ccccc3s2)=C/C1=C\c1ccc(O)cc1 | 94.4% |
| CC/C=C\CCC/C=C1/C(=O)C=C[C@@H]1C/C=C\CCCC(=O)O | 9.71% (active) |
| CC(=O)C(C)Cc1cc2c(cc1C)C(C)(C)CCC2(C)C (centres undefined) | 102% |
| O=[N+]([O-])c1ccc(C2CC(c3ccccc3)=Nc3ccccc3S2)cc1 (centres undefined) | 79.4% |
| COc1ccc(-c2nc3c(c(=O)n2C(C)=O)C(c2ccc(Cl)cc2)c2sc4c(Cl)cccc4c2O3)cc1 (centres undefined) | -17.5% (active) |
| FC(F)(F)c1cc(Nc2ccc3cc(OCCCN4CCOCC4)ccc3n2)ccc1Cl | -13.7% (active) |
| CC(C)CCC[C@@H](C)[C@H]1CC[C@H]2[C@@H](Nc3ccc(O)cc3)CCC[C@]12C | 114% |
| O=C(N/N=C/c1ccncc1)c1ccc(C(F)(F)F)nc1Nc1cccc(C(F)(F)F)c1 | 14.8% |
| COC(=O)[C@]12CC[C@@H](C)[C@H](C)[C@@H]1C1=CC[C@@H]3[C@@]4(C)C(C=O)=C[C@@](C)(COC(C)=O)[C@@H]4C(=O)C[C@@]3(C)[C@]1(C)CC2 | 29.1% |
| O=C(Nc1ccccc1)Nc1cccc(Oc2nnc(Cl)c3ccccc23)c1 | 73.4% |
| N#Cc1c(-c2ccccc2)cc(-c2ccc(Nc3nc(Nc4ccc(F)cc4)nc(Nc4ccc(F)cc4)n3)cc2)nc1N | 93.9% |
| CCn1c(C)nc2cc(C(N)=O)ccc21 | 100% |
| O=C(/C=C/c1ccco1)c1ccc(Nc2nc(Nc3ccc(F)cc3)nc(Nc3ccc(Cl)cc3)n2)cc1 | 84.4% |
| CC/C=C\C[C@H](O)C/C=C1/C(=O)C=C[C@@H]1C/C=C\CCCC(=O)OC | -44.4% (active) |
| N#Cc1c(-c2cccc(Cl)c2)cc(-c2cccc(Cl)c2)[nH]c1=O | 50.2% |
| O=C1CC(N2C(=O)/C(=C/C(Cl)=C\c3ccc([N+](=O)[O-])cc3)SC2=S)C(=O)N1c1ccc(O)cc1 (centres undefined) | 0.226% (active) |
